This is a sample that favours compounds with a hit; in the whole collection about 4.4% have one here.
USP1 inh – Inhibitors of USP1/UAF1: Primary Screen | Potency, µM (series often up to 57.1 µM), without a hit: at the top dose activity change, negative = inhibition, actives largely listed as inhibitors | Ubiquitin carboxyl-terminal hydrolase 1 (Homo sapiens), O94782 | AID 743255, 2014 | recombinant USP1/UAF1, Ub-Rhodamine cleavage fluorescence | 390,000 tested, 0.23% active; active = well fitted inhibition curve with a large enough effect; inconclusive = small, poorly fitted or top-dose-only effect; inactive = no such curve, though single readings can be large or run the other way; note: potency is the fitted concentration of half-maximal effect; % is set by controls: 0 for no effect and ±100 for the full control effect; nearly all actives have a fitted effect of over 60% in size
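High-throughput fluorogenic screen: 1nM USP1/UAF1 complex, Ub-Rho substrate 150nM final, 50mM HEPES pH 7.8 with 0.5mM EDTA, 0.1 mg/ml BSA, 1mM TCEP and 0.01% Tween-20.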
TRHR enhancer – qHTS for Small Molecule Agonists and Allosteric Enhancers of Human TRH Receptor: Primary Screen for Enhancers. TRHR cells, fluo-8 calcium fluorescence, EC20 TRH enhancement. 360,000 tested, 0.66% active. enhancement, % at 2 µM. AID 493056, 2011. Thyrotropin-releasing hormone receptor (Homo sapiens), P34981; in the data active = enhancement above about 30%; note: 0% is about no effect
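TRHR-expressing cells loaded with fluo-8 calcium dye were read kinetically (ex 480/em 530) during compound addition, then stimulated with an EC20 of TRH (10 nM final). Enhancement of the Gq-mediated intracellular calcium response was scored.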
D1 PAM – Potentiators of Human D1 Dopamine Receptor: qHTS; D(1A) dopamine receptor (Homo sapiens), P21728; HEK293 TREx D1 cells, calcium flux, dopamine EC20 potentiation; potentiation, % at 10 µM; 360,000 tested, 0.036% active; AID 504651, 2011; in the data active = potentiation above about 30%; note: 0% is about no effect
Target sequence (P21728 whole entry, looked up): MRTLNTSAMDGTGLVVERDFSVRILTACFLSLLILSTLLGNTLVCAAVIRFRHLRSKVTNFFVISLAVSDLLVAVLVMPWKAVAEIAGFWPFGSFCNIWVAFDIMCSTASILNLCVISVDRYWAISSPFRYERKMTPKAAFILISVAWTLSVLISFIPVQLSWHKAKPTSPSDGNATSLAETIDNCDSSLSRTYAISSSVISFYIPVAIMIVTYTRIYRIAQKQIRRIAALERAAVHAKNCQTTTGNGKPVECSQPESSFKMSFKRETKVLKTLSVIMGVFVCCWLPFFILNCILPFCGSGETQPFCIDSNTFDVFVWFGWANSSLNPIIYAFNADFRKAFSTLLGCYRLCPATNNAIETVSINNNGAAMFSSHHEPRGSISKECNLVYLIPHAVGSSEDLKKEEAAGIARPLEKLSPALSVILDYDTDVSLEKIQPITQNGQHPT
D1 ag – Allosteric Agonists of the Human D1 Dopamine Receptor: qHTS; HEK293 T-REx D1 cells, calcium flux, agonist mode; activation, % at 2 µM; 360,000 tested, 1% active; AID 504660, 2011; note: 0% is about no effect
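Inducible HEK293 T-REx D1 cells, force-coupled to calcium signalling, were plated at 4000 cells/well with tetracycline and held overnight at 30 C. After no-wash calcium dye loading, compound-evoked calcium rise over 180 s flagged agonists.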
D1 antag – Antagonist of Human D 1 Dopamine Receptor: qHTS | HEK293 TREx D1 cells, calcium flux, dopamine EC80; active compounds read low | activity change, negative = inhibition, % at 10 µM | 360,000 tested, 3.2% active | AID 504652, 2011; in the data active = activity change below about -30%; note: % is set by controls: 0 for no effect and ±100 for the full control effect
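Using tetracycline-induced force-coupled D1 Hek293 cells and a calcium dye, signals were followed for 180 s after compound, then for 180 s after EC80 dopamine, to detect inhibitors.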
TRHR agonist – qHTS for Small Molecule Agonists and Allosteric Enhancers of Human TRH Receptor: Primary Screen for Agonists | Thyrotropin-releasing hormone receptor (Homo sapiens), P34981 | TRHR cells, calcium flux fluo-8, FDSS agonist mode | activation, % at 2 µM | 360,000 tested, 0.18% active | AID 493084, 2011; note: 0% is about no effect
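Read-out: compound-evoked intracellular calcium rise in TRHR cells, fluo-8 dye, kinetic FDSS fluorescence at 1 s/cycle following a 10-cycle baseline. Cells cultured overnight before dye loading (30 min–1.5 h, RT).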
The depositor's hits bear a star; ? = inconclusive; . = not tested or not shown. Cut-off read from the data, not from the text of the source, unless noted: active = activation above about 30%; inactive = the rest.

SMILES	USP1 inh	TRHR enhancer	D1 PAM	D1 ag	D1 antag	TRHR agonist
CCc1ccc(C(=O)Cn2ncc(Cl)c(Cl)c2=O)cc1	-24%	1	-3	0	-31*	-1
Cc1ccc(/C=C2\Oc3cc(OCC(=O)NN)ccc3C2=O)o1	-25%	0	-9	2	12	1
O=C(N/C=C\c1ccccc1)NCc1ccc(Cl)cc1Cl	-20%	1	0	6	1	0
COc1ccc2cc(C(C)=O)c(=O)oc2c1	-20%	0	0	3	2	0
N#CC(C#N)=C/C=C(\Nc1ccc(Cl)cc1)c1ccc(Cl)cc1	-17%	-1	-10	79*	-28	22
CCN(CC)S(=O)(=O)c1ccc(NC2CCCc3ccccc32)nc1 (configuration not stated)	-23%	-4	-7	5	-31*	0
Cc1ccc(C(=O)NN2C(=O)/C(=C/c3cn(C)c4ccccc34)SC2=S)cc1	-25%	9	-2	65*	18	0
O=C(NCCc1csc(-c2ccc(Cl)cc2)n1)c1cccs1	?	-4	-4	3	-25	-1
CCN(CC)c1ccc(/C=c2\sc3nnc(-c4ccccc4Cl)n3c2=O)cc1	54%	3	-5	59*	-8	17
CCCc1nc2c([nH]1)c(=O)n(C)c(=O)n2C	-10%	6	-2	2	-10	1
COc1ccc(CNCCC(c2ccccc2)c2ccc3c(c2)OCO3)cc1 (configuration not stated)	-14%	-1	3	133*	-16	3
COc1cccc(-n2c(SCC(=O)NCC3CCCO3)nc3c(c2=O)SCC3)c1 (configuration not stated)	-10%	-4	-1	3	38	0
Cc1cc(C)c(C#N)c(SCCN2CCOCC2)n1	-17%	-3	-3	0	-31*	0
CCN1CCN(S(=O)(=O)c2ccc(Cl)c(C(=O)Nc3ccc(OC(F)F)cc3)c2)CC1	-21%	-4	-13	8	-33*	-1
Cc1ccc(C(=O)N/N=C/c2ccc(-c3cccc(Cl)c3)o2)cn1	-4%	18	-9	4	5	0
Cc1ccc(CNC(=O)c2ccc3c(O)c(S(=O)(=O)c4ccccc4)c(=O)[nH]c3c2)cc1	-13%	6	-1	2	-12	0
N#C/C(=C\c1cccnc1)C(=O)Nc1ccc(Cl)cc1	-17%	3	-3	7	-31*	-1
CCNC(=O)COC(=O)c1ccc(NS(=O)(=O)c2ccc3c(c2)OCCO3)cc1	-3%	16	4	3	-2	0
Cc1cc(C)c(S(=O)(=O)Nc2cc(Cl)c3oc4c(c3c2)C(=O)CCC4)cc1C	-17%	2	-1	2	-5	1
Cc1ccc(C2CCN(C(=O)Nc3ccc(Cl)c(Cl)c3)C2)cc1 (configuration not stated)	-13%	-4	-8	8	-45*	0
O=C(Nc1ncc(Cc2cccc(C(F)(F)F)c2)s1)C1CCCO1 (configuration not stated)	-16%	6	-5	6	-40*	1
Cc1cc(O)c(C(c2ccc(Cl)cc2)N2CCN(c3ccccc3)CC2)c(=O)n1Cc1ccco1 (configuration not stated)	-20%	-1	2	0	6	0
Cc1nn(C)cc1C(C)Nc1nc2nonc2nc1N1CCCCC1 (configuration not stated)	-4%	33*	0	2	-4	-1
COc1ccc(-c2cc(C(=O)OC(C)C(=O)c3ccccc3)c3cccc(Cl)c3n2)cc1 (configuration not stated)	-18%	3	0	2	-2	0
C/C(=N\Nc1ccc(C#N)cc1[N+](=O)[O-])c1ccc(O)cc1	-3%	-4	-4	6	-43*	0
SMILES	USP1 inh	TRHR enhancer	D1 PAM	D1 ag	D1 antag	TRHR agonist
O=C(NC12CC3CC(CC(C3)C1)C2)c1ccc(Br)o1	-7%	9	-5	9	-2	-2
COc1ccc(CC(=O)c2ccc(OC)c(OC)c2C)cc1OC	-25%	5	0	18	-34*	1
Cc1ccccc1Nc1c(-c2ccc(N3CCOCC3)cc2)nc2ccc(Br)cn12	-13%	1	-1	3	-8	1
S=C(NCCc1ccc(Cl)cc1)NC1CCCCC1	-22%	-4	-8	17	-41*	3
COCCNC(=S)N1CCN(c2nc(-c3ccc(F)cc3)cs2)CC1	-20%	-6	-16	3	-34*	-1
COc1cc2c(C(=O)N3CCN(c4ccc(C)cc4)C(C)C3)cn(CC(C)C)c(=O)c2cc1OC (configuration not stated)	-18%	0	0	0	0	1
CN(C)CCNc1ncnc2c1sc1nc(-c3ccccc3)c3c(c12)CCCC3	-19%	4	-22	14	-80*	2
CCOC(=O)c1c(C)oc2nc(C)nc(NCc3ccccc3OCC)c12	-7%	43*	8	2	4	-1
Cc1cc(C)c2c(-n3cccc3)c(C(=O)NCCCN3CCCCC3)sc2n1	-23%	0	-1	0	-6	-1
CS(=O)(=O)c1ccc(C(=O)OCC(=O)NC(=O)C2CCCCC2)cc1[N+](=O)[O-]	-23%	18	-4	7	-33*	0
COc1ccccc1Nc1nc(N)nc(-c2oc3ccccc3c2C)n1	-9%	-1	-6	2	23	0
COc1ccc(OC)c(/C=C/C(=O)N2CCCc3ccccc32)c1	-14%	-6	1	1	11	-1
CCc1ccc(C(C)NC(=O)c2ccc3c(c2)OCO3)cc1 (configuration not stated)	-19%	2	0	6	-42*	0
CN(CC(=O)Nc1ccc(F)c(Cl)c1)S(=O)(=O)c1cccc2nsnc12	-19%	1	1	5	-34*	0
Oc1ccc(/C=N/n2c(C3CCCCC3)n[nH]c2=S)c(O)c1	-11%	10	-7	5	-5	0
O=C(COc1ccc(S(=O)(=O)Nc2ccc(Cl)cc2)cc1)N1CCOCC1	-15%	2	-4	31*	-13	2
CC1=CC(C)(C)Nc2ccc(OS(=O)(=O)c3ccc(C)cc3)cc21	-20%	-9	3	9	4	1
